From PubChem BioAssay
The list is not random: actives were taken first. Their share in the collection is about 0.44%.
ERG Ets-DNA blk – ERG Ets/DNA interaction inhibition; fluorescence polarization, His-ERG Ets domain / labelled DNA; 370,000 compounds, 0.028% hits; P11308; Potency, µM (series often up to 76.9 µM), without a hit: top-dose FP activity, negative = inhibition, hits mostly inhibitors; active = well fitted inhibition curve with a large enough effect in the polarisation, with a control signal flat; inconclusive = small, poorly fitted or top-dose-only effect, or effect the other way, or a change in a side signal; inactive = no such curve, though single readings can be large or run the other way; the % refers to the polarisation;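 note: polarization taken with two DNA probes labelled with fluorescein and Texas red; % of control where 0% means no effect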
Target sequence (P11308 whole entry, looked up, the tested form may be a part): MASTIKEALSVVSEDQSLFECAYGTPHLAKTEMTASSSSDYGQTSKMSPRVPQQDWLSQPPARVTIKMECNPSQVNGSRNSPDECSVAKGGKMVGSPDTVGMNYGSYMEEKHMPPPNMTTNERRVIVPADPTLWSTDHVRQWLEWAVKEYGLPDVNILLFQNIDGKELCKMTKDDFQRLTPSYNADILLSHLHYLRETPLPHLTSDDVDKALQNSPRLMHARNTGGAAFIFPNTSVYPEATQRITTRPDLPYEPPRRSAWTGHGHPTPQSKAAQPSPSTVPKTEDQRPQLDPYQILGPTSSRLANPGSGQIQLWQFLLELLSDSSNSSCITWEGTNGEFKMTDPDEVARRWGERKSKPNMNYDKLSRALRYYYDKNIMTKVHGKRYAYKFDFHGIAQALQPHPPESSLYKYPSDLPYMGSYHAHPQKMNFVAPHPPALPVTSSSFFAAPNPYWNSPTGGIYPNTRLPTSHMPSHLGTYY
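His-tagged ERG Ets domain (1 uM in the protein solution; 300mM KCl, 50mM Tris-HCl, 1mM EDTA, 1mM DTT, pH 7.5) received compound, then a probe mix of 5 nM fluorescein-DNA and 100nM Texas-615-DNA. Fluorescence polarization was read for both dyes.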
RGS12 GoLoco inh – blocks human Gai1 binding to RGS12 GoLoco peptide, red readout. Potency, µM (titrated, usually from 61.6 µM), inactives show top-dose activity, negative = inhibition, usual class: inhibitors. 230,000 compounds, 0.44% hits. AID 880. Gai1:RGS12 GoLoco peptide FP, rhodamine, 10 min. P63096; active = well fitted inhibition curve with a large enough effect, not every such curve was filed as active; inactive = no such curve, though single readings can be large or run the other way; note: % is set by controls: 0 for no effect and ±100 for the full control effect; nearly all actives have a fitted effect of over 30% in size
TexasRed fluor – alters Texas Red total fluorescence, flagging assay interference | Potency, µM (doses to about 106 µM), for inactives: at the top dose fluorescence change, negative = quenching | 280,000 compounds, 0.29% hits | TRb/SRC2 Texas Red total fluorescence interference; active = well fitted curve in either direction with a large enough effect; inconclusive = small, poorly fitted or top-dose-only effect; note: % is set by controls: 0 for no effect and ±100 for the full control effect
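Flags fluorescent or light-absorbing compounds by total fluorescence, S + 2P, at 555 nm excitation and 632 nm emission. Mixture: 20 nM Texas Red SRC2 peptide, 0.6 uM human TRb LBD, 1 uM T3, 5% DMSO; compound exposure 5 h at ambient temperature.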
TRb-SRC2 inh – inhibitors of human thyroid hormone receptor beta-SRC2 interaction | P10828 | TRbeta-SRC2 peptide binding, fluorescence polarization; receptor liganded with 1 µM T3 | Potency, µM (highest dose often 106 µM), without a hit: top-dose activity change, negative = inhibition, actives largely listed as inhibitors | 280,000 compounds, 0.065% hits;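 note: plate controls were bound peptide for no effect and peptide without receptor for full effect; nearly all actives have a fitted effect of over 50% in size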
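TRb LBD 0.6 uM + Texas Red SRC2 peptide 20 nM, 1 uM T3, Tris buffer w/ 5% DMSO; compound pinned, 5 h RT; FP read ex 555/em 632; normalized to unbound and bound controls.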
Anesthetic bind – candidate novel general anesthetic via apoferritin binding. P02791. apoferritin/1-aminoanthracene competitive binding, fluorescence. Potency, µM (series often up to 77.5 µM), for inactives: at the top dose activity change, negative = displacement, most hits filed as inhibitors. 350,000 compounds, 0.074% hits; note: % is set by controls: 0 for no effect and ±100 for the full control effect; nearly all actives have a fitted effect of over 20% in size
Target sequence (P02791 2-175 limits assumed): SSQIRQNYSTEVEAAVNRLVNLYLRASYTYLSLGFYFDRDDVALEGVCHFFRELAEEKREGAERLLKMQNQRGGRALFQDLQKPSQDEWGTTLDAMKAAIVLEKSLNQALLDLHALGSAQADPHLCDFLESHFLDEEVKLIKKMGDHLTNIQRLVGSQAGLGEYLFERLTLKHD
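Horse-spleen apoferritin (10 uM) was mixed with 50% saturated 1-aminoanthracene in PBS, exposed to compounds for 10 min at room temperature, and read for fluorescence (ex 380 nm, em 535 nm). Competitive displacement was fitted with a four-parameter Hill equation.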
Starred values were filed as active, the others as inactive; ? = inconclusive; / = no result shown; ! = not active in a repeat; [ ] = remark or other dose. Unless noted, calls come from the whole dose curve; as a rule, active = well fitted curve in the direction sought with a large enough effect; inconclusive = small, poorly fitted or top-dose-only effect, or another doubt; inactive = no such curve, though single readings can be large; an effect the other way counts as inactive or inconclusive. Potency is the fitted concentration of half-maximal effect.

SMILES	ERG Ets-DNA blk	RGS12 GoLoco inh	TexasRed fluor	TRb-SRC2 inh	Anesthetic bind
COc1ccc2c(c1)Cc1sc(NC(=O)c3ccccc3C)nc1-2	-2%	/	0.0028µM*[quencher]	-12%	-10%
COc1cc2c(cc1OC)CN(C(=O)Nc1ccccc1)CC2	6%	/	112µM*[quencher]	-10%	-12%
CCOc1ccccc1NC(=O)c1c(NCc2sccc2C)sc2c1CCCCC2	15%	/	1%	-3%	-11%
O=C(Nc1ccccc1)/C(=C\c1cccs1)NC(=O)c1ccccc1	10%	-8%	0.028µM*[quencher]	-13%	-3%
Cn1c(=Nc2ccc(N3CCOCC3)cc2)ccc2ccccc21	-12%	0.32µM*	-2%	-4%	-6%
NCCCC[C@H](NC(=O)[C@H](CS)NC(=O)[C@@H](N)Cc1cnc[nH]1)C(=O)N[C@@H](Cc1ccccc1)C(=O)N[C@@H](Cc1c[nH]c2ccccc12)C(=O)N[C@@H](Cc1c[nH]c2ccccc12)C(=O)O	/	/	-2%	-4%	-2%
CCc1cccc(CC)c1NC(=O)CSc1nc2ccc(N3C(=O)C4C(C3=O)[C@H]3C=C[C@@H]4C3)cc2s1 (some centres undefined)	-6%	2µM*	-2%	0%	-5%
C[C@@]12CCC(=O)C=C1CC[C@H]1C2[C@@H](O)C[C@]2(C)[C@@H]1CC[C@@]2(O)C(=O)CO (some centres undefined)	/	19%[14.2 µM]	/	/	/
CCOc1ccc(NC(=O)Cn2nnc3c(cnn3-c3ccc(F)cc3)c2=O)cc1	2%	11%	-1%	-1%	-13%
CSc1nsc(/C=C/Nc2ccc(O)cc2C)c1C#N	8.9µM*	-49%	50µM*[fluorescent]	45µM*	-14%
Cc1nnc(NC(=O)C2CC(=O)N(c3ccc4c(c3)OCCO4)C2)s1 (centres undefined)	8%	/	/	/	/
CC(C)CCCCOC(=O)c1ccccc1C(=O)OCCCCC(C)C	/	/	-3%[201 µM]	1%[201 µM]	/
COC(=O)c1cccc(C(=O)OC)c1	/	/	-5%[201 µM]	-6%[201 µM]	/
Cc1ccc(NC2=C(Cl)C(=O)c3ccccc3C2=O)cc1	/	/	-1%	-1%	3%
CCN(CC)S(=O)(=O)c1cccc(N=NC2=C(O)CCCC2=O)c1	-12%	3%	?	40µM*	-9%
CCOc1ccccc1NC(=O)c1c(NCc2sccc2C)sc2c1CCC(C)C2 (centres undefined)	4%	/	0.14µM*[quencher]	?	-11%
COc1ccccc1CNS(=O)(=O)c1ccc2c(c1)CC(C)N2C(=O)C1CCC1 (centres undefined)	-4%	/	22µM*[quencher]	-10%	-5%
Cc1ccc(C2CC(=O)Nc3cc4c(cc32)OCCO4)cc1 (centres undefined)	2%	/	0.05µM*[quencher]	-17%[53 µM]	-14%
Cc1cc(NC(=O)N2CCC(CN3CCOCC3)CC2)ccc1Br	8%	/	79µM*[quencher]	-17%	40%
CC1CN(C(=O)N2CCC(C(=O)NC3CCCCCC3)CC2)c2cc(Cl)ccc2O1 (centres undefined)	1%	/	1%	-3%	-14%
CCCCn1c(/C=C/c2ccco2)nc2ccccc21	12%	184%	11%	-5%	-19%
CCc1nc(C)cc2c1sc1ccccc12	2%	-1%	-1%	1%	19%
CC(=O)[C@]1(O)CC[C@@H]2[C@H]3C[C@@H](C)C4=CC(=O)CC[C@@]4(C)C3[C@@H](O)C[C@]21C (some centres undefined)	/	4%[14.2 µM]	/	/	/
CO[C@@H]1[C@H](OC(=O)/C=C/C=C/C=C/C=C/C(=O)O)CC[C@]2(CO2)[C@H]1[C@@]1(C)O[C@@H]1CC=C(C)C	/	/	0%[201 µM]	2%[201 µM]	/
COc1ccc(C(=O)Nc2cccc(-c3nc4cccnc4s3)c2C)c(OC)c1	3%	/	100µM*[quencher]	-13%	43%
SMILES	ERG Ets-DNA blk	RGS12 GoLoco inh	TexasRed fluor	TRb-SRC2 inh	Anesthetic bind
COc1ccc(C2=Nn3c(nnc3-c3cccc(OC)c3)SC2)cc1	/	/	-2%	-1%	?
COc1ccc2cc(C(C)C(=O)O)ccc2c1 (centres undefined)	-19%	28µM*!	3%	2%	-5%
Oc1ccc(NCc2ccccc2OCc2ccccc2F)cc1	?	-14%	9%[11.2 µM]	35µM*!	?
O=S(=O)(Nc1cccc2cccnc12)c1ccc(Br)s1	/	/	0%	-5%	?
CCCCCCCCCCCCCCCO	/	/	-4%[201 µM]	8%[201 µM]	/
CCCCCCc1ccc(N)cc1	/	/	1%[201 µM]	-8%[201 µM]	/
CC(=O)c1ccc(NC(=O)CSc2nc(N)c3cc4c(nc3n2)CCCC4)cc1	-1%	56%	89µM*[quencher]	-22%	-12%
CN(c1ccc(OCC(=O)OCC(=O)Nc2ccccc2)cc1)S(=O)(=O)c1cccs1	6%	-44%	5µM*[quencher]	-27%[53 µM]	65%
Cc1ccccc1/C=C/c1cc[n+](C)cc1	-4%	22µM*	0%	-7%	-10%
O=C1CCCC(O)=C1N=Nc1c(Cl)cc(Cl)cc1Cl	?	-14%	45µM*[fluorescent]	28µM*	-3%
CC1(C)C(C=C(Cl)Cl)[C@H]1C(=O)OCc1cccc(Oc2ccccc2)c1 (some centres undefined)	/	/	0%[201 µM]	7%[201 µM]	/
